D2 ag-1 = agonists of human D2 dopamine receptor (beta-arrestin); 360,000 compounds, 0.084% hits; AID 624465; P14416; activation, % (no concentration beside the values); DiscoveRx PathHunter D2 beta-arrestin, luminescence, 90 min; 100% = 57 uM dopamine signal; in the data active = activation above about 40%; inconclusive = between about 15% and that limit
Target sequence (P14416 whole entry, looked up): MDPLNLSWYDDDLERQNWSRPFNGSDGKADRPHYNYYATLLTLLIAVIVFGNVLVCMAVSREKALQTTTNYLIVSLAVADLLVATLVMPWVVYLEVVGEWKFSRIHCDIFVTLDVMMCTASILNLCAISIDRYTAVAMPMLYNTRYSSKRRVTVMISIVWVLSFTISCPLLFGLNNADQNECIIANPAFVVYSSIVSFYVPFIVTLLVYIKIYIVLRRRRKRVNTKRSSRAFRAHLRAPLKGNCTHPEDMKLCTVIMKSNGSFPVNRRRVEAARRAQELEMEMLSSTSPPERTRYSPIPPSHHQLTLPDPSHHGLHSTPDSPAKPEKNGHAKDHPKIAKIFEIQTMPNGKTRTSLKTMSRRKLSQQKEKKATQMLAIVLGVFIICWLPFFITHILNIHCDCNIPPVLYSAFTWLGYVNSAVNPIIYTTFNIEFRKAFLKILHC
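DiscoveRx PathHunter D2 beta-arrestin cells (2,100/well) attached overnight, then compound-stimulated 90 min at 37 C in HBSS/10 mM HEPES/0.1% Tween-20 buffer; beta-galactosidase complementation read by luminescence after 1 h at ambient temperature. Dopamine 57 uM final (EC100) as control.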
D2 PAM-1 = positive allosteric modulators of human D2 dopamine receptor; P14416; DiscoveRx D2 beta-arrestin cells, luminescence, 90 min; 100% = 57 uM dopamine signal; potentiation, % (no concentration beside the values); 360,000 compounds, 0.23% hits; AID 624464; in the data active = potentiation above about 50%; inconclusive = mostly about 30% to 49%
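D2 cells co-treated with compound plus 50 nM dopamine (EC20) for 90 min at 37 deg C to detect potentiation. Beta-arrestin recruitment was read as enzyme-fragment luminescence after 1 h at ambient temperature. Full response was set by 57 uM dopamine.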
D2 PAM-2 = positive allosteric modulators of human D2 dopamine receptor. P14416. HEK293 T-REx D2, calcium flux, EC20 dopamine potentiation. potentiation, % at 10 µM. 340,000 compounds, 0.34% hits;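 active = potentiation over 3 SD above the plate norm, cut at about 30% in these data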; also: 0% is about no effect
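Calcium flux readout, no-wash dye, 1 read/s. Inducible HEK293 Trex D2 line, overnight 30 C. Compound alone 180 s (agonist flags), then EC20 dopamine, another 180 s to score potentiation.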
D2 ag-2 = activates the human D2 dopamine receptor; 340,000 compounds, 0.53% hits; activation, % at 2 µM; P14416; HEK293 T-REx D2 cells, calcium flux agonist mode;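 active = activation over 3 SD above normal in the single-dose calcium agonist read, cut at about 30% in these data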; also: 0% is about no effect
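HEK293 Trex D2 cells, tetracycline-induced, o/n 30 C 5% CO2; no-wash Ca dye, RT 30–90 min; 10-cycle baseline, 23 nl cpd added, kinetic Ca read 180 s; agonist hits = positive Ca response.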
D2 antagonist = antagonizes the human D2 dopamine receptor | P14416 | HEK293 TREx D2 cells, calcium flux, dopamine EC80 | inhibition, % at 10 µM | 340,000 compounds, 2% hits | AID 485344; in the data active = inhibition above about 30%; inactive = below that, where a call was filed; also: 0% is about no effect
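Read-out: kinetic calcium fluorescence (1 cycle/s) in inducible HEK293 T-REx D2 cells after an EC80 dopamine addition that followed 180 s compound preincubation. Loss of the dopamine response indicates antagonism.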
Starred values were filed as active, the others as inactive; u = inconclusive; x = no result shown. Hits are enriched below; roughly 2.4% of the tested compounds scored in any of these assays.

SMILES	D2 ag-1	D2 PAM-1	D2 PAM-2	D2 ag-2	D2 antagonist
Cc1ccc(CN2CCSc3ccc(C(=O)NC4CCN(Cc5ccccc5)CC4)cc32)cc1	-4.6	-13.1	x	0.0	73.9*
Cc1cc(NC(=S)NC(=O)c2ccccc2)ccc1-c1cc2ccccc2oc1=O	0.6	-0.9	-9.0	-0.6	63.5*
CC(=O)c1cccc(NC(=O)C(CC(C)C)NS(=O)(=O)c2ccc3c(c2)CCN3C(C)=O)c1 (stereo not given)	x	x	2.5	-0.1	x
COc1cccc(NC(=O)CSC2=Nc3ccccc3N=C(c3ccc(F)cc3)C2)c1	x	x	-9.3	x	x
COc1ccc(CCNC(=O)C(NS(=O)(=O)c2ccc3c(c2)CCN3C(C)=O)C(C)C)cc1OC (stereo not given)	x	x	31.7*	-0.3	4.7
Cc1cccc(C(=O)Nc2nnc(SCc3cc(=O)n4cccc(C)c4n3)s2)c1	x	x	-10.9	1.4	x
O=C(NCc1cccs1)C1CCCN1C(=O)Nc1ccc(Cl)cc1 (stereo not given)	x	x	-4.6	1.3	31.6*
Cn1nc(C(F)(F)F)c2cc(C(=O)Nc3ccc(F)cc3F)sc21	3.1	-20.4	10.8	-0.2	-5.1
Cc1[nH]oc(=O)c1N=Nc1ccccc1	14.7	57.2*	4.2	-0.4	-6.9
COc1cc2cc(C(c3nnnn3C3CCCC3)N3CCc4ccccc43)c(=O)[nH]c2cc1OC (stereo not given)	2.3	-4.5	4.4	0.2	-1.6
O=C(Cn1c(=O)ccc2cc(S(=O)(=O)N3CCCC3)ccc21)Nc1ccc(Cl)cc1	x	x	x	-2.2	x
CCOCCCNC(=O)c1ccc(CN2CCc3ccccc3C2)cc1	0.0	-37.7	x	x	x
COc1ccc(Oc2c(C)oc3cc(OC(=O)N4CCOCC4)ccc3c2=O)cc1	0.3	-5.6	41.6*	0.3	4.4
O=[N+]([O-])c1cccc(-c2ccc(C(=S)N3CCOCC3)o2)c1	1.4	6.4	-1.2	-0.2	61.5*
COc1ccc(C(=O)NCC(c2ccco2)N(C)C)cc1S(=O)(=O)NCc1ccc(Cl)cc1 (stereo not given)	-2.3	-39.3	-24.4	0.2	77.7*
CSCCC(NC(=O)c1ccco1)C(=O)N1CCCC(C(F)(F)F)C1 (stereo not given)	-5.5	-5.3	-0.3	-1.4	31.5*
Nc1c(N(CCC2=CCCCC2)C(=O)CCCOc2ccccc2)c(=O)[nH]c(=O)n1Cc1ccccc1	1.9	5.3	6.9	0.6	33.0*
COc1ccc(S(=O)(=O)N(CC(=O)Nc2ccc(C)cc2)c2ccc(C)cc2)cc1OC	x	x	-2.3	1.3	x
CCc1cc2c(cc3c(=O)n(CC(=O)NCc4cc(Br)ccc4OC)ncn32)s1	x	x	6.1	-0.7	x
CN(C)CCOc1ccccc1-c1ccccc1	-0.9	-14.8	x	x	x
O=C(CN1C(=O)NC(Cc2ccccc2)C1=O)Nc1ccc(F)cc1 (stereo not given)	0.6	-0.9	-3.2	0.1	-13.9
CCOC(=O)c1cccc(NC(=O)c2cc(-c3ccc(Cl)s3)nc3ccccc23)c1	x	x	6.9	1.2	x
O=C(CN1CCN(C(c2ccccc2)c2ccccc2)CC1)N1CCN(c2ccccc2)CC1	-6.3	-32.0	-14.8	-0.6	-10.1
CCc1cccc(NC(=O)COc2cc(=O)n(CC)c3ccccc23)c1	x	x	5.4	-0.9	x
Cc1cc2c(cc1S(=O)(=O)N1CCN(c3cccc(C)c3C)CC1)OCC(=O)N2	1.0	1.1	-2.8	1.3	50.0*
SMILES	D2 ag-1	D2 PAM-1	D2 PAM-2	D2 ag-2	D2 antagonist
Cn1c(=O)c2c(nc(NCc3ccccc3)n2Cc2ccccc2)n(C)c1=O	x	x	15.4	x	x
COc1ccccc1N1CCN(Cc2cn[nH]c2-c2ccc(F)cc2)CC1	5.3	-33.9	-26.8	6.0	82.2*
COc1ccc(NC(=O)CN2C(=O)c3ccccc3S2(=O)=O)cc1OC	0.3	2.3	33.5*	0.0	-14.2
Cn1c(CN2CCN(c3ccccc3NS(C)(=O)=O)CC2)nc2ccccc21	-4.1	-23.6	-18.1	0.6	32.5*
COc1ccc(S(=O)(=O)N(Cc2cccnc2)Cc2cc3ccccc3[nH]c2=O)cc1	2.7	3.6	5.0	0.6	7.8
Fc1cccc(CSc2ncnc3c2oc2ccccc23)c1	-3.1	-5.5	-9.7	0.8	30.5*
Cc1ccc(N2CC3=C(C2=O)C(c2ccc(Br)cc2)NC(=O)N3C)cc1 (stereo not given)	x	x	4.2	0.0	x
COc1ccc(CN2CCN(C(=O)c3ccco3)CC2)c(OC)c1OC	46.4*	60.2*	x	x	x
Cn1c(N2CCOCC2)c(/C=N/OC(=O)c2ccc(F)cc2)c2ccccc21	u	141.2*	12.3	0.2	-5.3
CCC(=O)Nc1cccc(NC(=O)CSc2nnc(C3CC3)n2C)c1	-2.2	2.4	0.4	0.3	30.9*
COc1ccccc1C(=O)NC1(C(F)(F)F)C(=O)NC(C)=C1C#N (stereo not given)	x	x	-13.1	-0.1	x
CNC(=O)Cn1nc(-c2ccc(C)c(S(=O)(=O)N(C)C)c2)c2ccccc2c1=O	-1.7	-7.5	38.0*	-1.2	-6.3
Cn1nnnc1SCCNCc1ccccc1OCc1ccc(Cl)cc1Cl	x	x	-15.0	-2.6	x
COc1ccc(C(=O)NCCNC(C)=O)cc1S(=O)(=O)NCc1ccc(Cl)cc1	-1.9	-6.3	13.6	0.6	-0.3
CCCCC1=CC2=C(c3ccco3)C(=O)C(C)(OC(=O)c3ccc(OC)cc3)C(=O)C2=CN1Cc1ccccc1 (stereo not given)	3.3	9.5	-7.0	0.4	5.2
CCn1nc(C)c(NC(=O)CCSc2nc(-c3ccco3)cc(C(F)(F)F)n2)c1C	-0.6	11.0	31.3*	0.4	11.8
C1COC(NC(C2CC2)C2CC2)=N1	0.4	-8.8	-4.2	1.7	36.2*
Cc1oc(C(C)(C)C)cc1C(=O)NC1CCN(Cc2ccccc2)CC1	-4.6	-19.7	-22.9	0.6	85.3*
COC(=O)c1cc(C(=O)OCC(=O)NNC(=O)c2cccs2)cc([N+](=O)[O-])c1	8.1	71.0*	-10.3	0.1	-5.8
O=C1[C@H]2[C@@H](c3ccc(F)cc3)N3C(=O)N(c4cccc(Br)c4)C(=O)[C@@]3(Cc3ccccc3)[C@H]2C(=O)N1C1CCCCC1	0.4	-13.7	-4.4	1.4	40.9*
Cc1oc(-c2ccc(Cl)cc2)cc1C(=O)NC1CCN(Cc2ccccc2)CC1	-2.7	-18.2	-16.4	0.8	58.1*
Cc1cc(=O)oc2cc(OC(=O)c3cncc(Br)c3)ccc12	-5.6	-4.0	-7.8	0.0	30.8*
CCS(=O)(=O)N1CCN(Cc2c[nH]c3ccccc23)CC1	0.7	-2.0	-18.7	2.7	-35.1
O=S(=O)(c1ccsc1)N1CC=C(c2ccccc2)CC1	10.3	-4.7	-11.6	36.4*	34.7*
N#Cc1c(N)n(-c2cccc(Cl)c2)c2nc3ccccc3nc12	x	x	1.0	-1.1	x
Cc1ccc(/C=N/c2sc3c(c2C#N)CCC3)o1	-2.2	-17.4	7.6	2.5	9.0
